tested on: Vero E6 infected with SARS-CoV-2; test: inhibition of SARS-CoV-2 cytopathic effect; higher = more antiviral protection, active = above 15; conditions: 1 nM; 48 h

| SMILES | inhibition of SARS-CoV-2 cytopathic effect |
| --- | --- |
| CNC1CC(c2ccc(Cl)c(Cl)c2)c2ccccc21 (centres undefined) [indatraline] | -0.39% (inactive) |
| O=C1c2ccccc2C(Cc2ccncc2)(Cc2ccncc2)c2ccccc21 | 1.49% (inactive) |
| N#Cc1c(N)nc(SCc2csc(-c3ccc(Cl)cc3)n2)c(C#N)c1-c1ccc(OCCO)cc1 [capadenoson] | 0.18% (inactive) |
| NC(=O)c1ncn([C@@H]2O[C@H](CO)[C@@H](O)[C@H]2O)c1O [mizoribine] | -1.24% (inactive) |
| Cc1cnc(-c2cnc(NCCNc3ccc(C#N)cn3)nc2-c2ccc(Cl)cc2Cl)[nH]1 | 2.72% (inactive) |
| Cc1cccc(C)c1NC(=O)/N=C1\CCCN1C [xilobam] | -1.73% (inactive) |
| O=[N+]([O-])c1cccc2cn[nH]c12 [7-nitroindazole] | -1.89% (inactive) |
| Cc1cc2sc(NC(=O)Cc3ccccc3)nc2cc1Cl | 2.05% (inactive) |
| CC(CNC(=O)c1cccnc1)NC(=O)c1cccnc1 (centres undefined) [nicaraven] | 0.7% (inactive) |
| Nc1nc(O)c2nc(Br)n([C@@H]3O[C@@H]4COP(=O)(O)O[C@H]4[C@H]3O)c2n1 [8-bromo-cGMP] | 0.61% (inactive) |
| C[C@H]1[C@H](C)CC[C@]2(C(=O)O)CC[C@]3(C)C(=CC[C@@H]4[C@@]5(C)C[C@@H](O)[C@H](O)[C@@](C)(CO)[C@@H]5CC[C@]43C)[C@H]12 [asiatic-acid] | -2.75% (inactive) |
| COc1cc(-n2c(=S)[nH]c3ccccc3c2=O)c(Cl)cc1Cl [mdivi-1] | 0.74% (inactive) |
| CO/N=C(\C(=O)N[C@@H]1C(=O)N2C(C(=O)OCOC(=O)C(C)(C)C)=C(/C=C\c3scnc3C)CS[C@H]12)c1csc(N)n1 [cefditoren-pivoxil] | -0.67% (inactive) |
| Nc1ncnc2c1c(-c1ccc(Cl)cc1)nn2-c1cccc(-c2cnnn2Cc2cccc(-c3ccccc3)c2)c1 | -2.81% (inactive) |
| CNc1nc(NCc2ccc(NS(C)(=O)=O)cc2Cl)cc(-c2ccccn2)n1 | -1.79% (inactive) |
| N#C/C(=C\c1ccc(O)c(O)c1)C(=O)OCCc1cccs1 | 1.43% (inactive) |
| CN1CCN(CC(=O)N2c3ccccc3C(=O)Nc3cccnc32)CC1 [pirenzepine] | -0.09% (inactive) |
| Cc1cc(Nc2ncnc3ccc(-c4ccc(CNCCS(C)(=O)=O)o4)cc23)ccc1Oc1ccn2ncnc2c1 [HER2-Inhibitor-1] | 2.32% (inactive) |
| CC[C@H](C)[C@@H]1NC(=O)[C@H](Cc2ccc(OC)cc2)NC(=O)CCCSC[C@@H](C(=O)N2CCC[C@H]2C(=O)N[C@@H](CC(C)C)C(=O)NCC(N)=O)NC(=O)[C@H](CC(N)=O)NC(=O)[C@H](CCC(N)=O)NC1=O [carbetocin] | -1.89% (inactive) |
| O=C(c1ccc(F)cc1)C1CCN(CCn2c(=S)[nH]c3ccccc3c2=O)CC1 [altanserin] | -0.65% (inactive) |

| SMILES | inhibition of SARS-CoV-2 cytopathic effect |
| --- | --- |
| N=C(N)c1ccc(/N=N/Nc2ccc(C(=N)N)cc2)cc1 [diminazene-aceturate] | 0.66% (inactive) |
| O=S(=O)(O)CCS [mesna] | 2.64% (inactive) |
| CC(=O)c1cnc2ccc(-c3cc(Cl)c(O)c(Cl)c3)nc2c1N[C@H]1CC[C@H](CN(C)C)CC1 | -1.51% (inactive) |
| NC(=O)[C@@H](CC1CC1)[C@@H](CCC(F)(F)F)C(=O)N[C@H]1N=C(c2ccccc2)c2cccc(F)c2NC1=O | -0.36% (inactive) |
| CC[C@@]1([C@H]2O[C@H]([C@H]3O[C@@](O)(CO)[C@H](C)C[C@@H]3C)C[C@H]2C)CC[C@H]([C@@]2(C)CC[C@]3(C[C@H](O)[C@@H](C)[C@@H]([C@H](C)[C@H](OC)[C@@H](C)C(=O)O)O3)O2)O1 | -2.66% (inactive) |
| C[C@H](N)C(=O)N[C@@H](CCC(N)=O)C(=O)O [dipeptamin] | -0.51% (inactive) |
| CC(=O)Oc1ccccc1C(=O)Oc1cccc(CO[N+](=O)[O-])c1 | -1.24% (inactive) |
| C[C@H]1O[C@@H](O[C@H]2[C@@H](O)C[C@H](O[C@H]3[C@@H](O)C[C@H](O[C@H]4CC[C@@]5(C)[C@H](CC[C@@H]6[C@@H]5C[C@@H](O)[C@]5(C)[C@@H](C7=CC(=O)OC7)CC[C@]65O)C4)O[C@@H]3C)O[C@@H]2C)C[C@H](O)[C@@H]1O [digoxin] | -0.14% (inactive) |
| O=S(=O)(O)c1ccc(-c2c3nc(c(-c4ccc(S(=O)(=O)O)cc4)c4ccc([nH]4)c(-c4ccc(S(=O)(=O)O)cc4)c4nc(c(-c5ccc(S(=O)(=O)O)cc5)c5ccc2[nH]5)C=C4)C=C3)cc1 | -2.9% (inactive) |
| CCC(=O)OCC(=O)[C@@]1(OC(=O)CC)[C@@H](C)C[C@H]2[C@@H]3CCC4=CC(=O)C=C[C@]4(C)[C@@]3(Cl)[C@@H](O)C[C@@]21C [beclomethasone-dipropionate] | -9.44% (inactive) |
| NC[C@@H](O)CC(=O)O [aminohydroxybutyric-acid] | -3.49% (inactive) |
| CC(=O)[C@H]1CC[C@H]2[C@@H]3CC[C@H]4C[C@H](O)CC[C@]4(C)[C@H]3C(=O)C[C@]12C [alfaxalone] | -1.46% (inactive) |
| Cc1cc(C)cc(NC(=O)Cc2ccc(OC(C)(C)C(=O)O)cc2)c1 [efaproxiral] | -0.22% (inactive) |
| O=C(O)[C@H](O)c1ccccc1 [mandelic-acid] | -0.12% (inactive) |
| C[C@@H]1CN(Cc2ccc(F)cc2)[C@@H](C)CN1C(=O)c1cc2c(C(=O)C(=O)N(C)C)cn(C)c2cc1Cl [talmapimod] | -1.36% (inactive) |
| Cc1ccc(-c2csc3ncnc(SCCC(=O)O)c23)cc1 | -0.23% (inactive) |
| CC12CCC(C(=O)N(CCCCN3CCN(c4ccccn4)CC3)C1=O)C2(C)C (centres undefined) [piricapiron] | -2.91% (inactive) |
| CCC1=C[C@@H]2CN3CCc4c([nH]c5ccccc45)[C@@](C(=O)OC)(C2)[C@@H]13 [catharanthine] | 0.42% (inactive) |
| O=C(NC1CCN(CCc2c[nH]c3ccccc23)CC1)c1ccccc1 [indoramin] | 0.38% (inactive) |

Source: the supplement of paper PMC13380429
